Screens from PubChem.
Pf Dd2 inh = blocks in vitro growth of P. falciparum Dd2; P. falciparum Dd2 growth, SYBR Green, 72 h; Potency, µM (highest dose often 28.9 µM), actives largely listed as inhibitors; 120,000 compounds, 4.3% hits; active means well fitted inhibition curve with a large enough effect; further: nearly all actives have a fitted effect of over 65% in size
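Infected erythrocytes (Dd2, 0.3% parasitemia, 2.5% hematocrit final) are added to compound in RPMI-1640/Albumax II medium, grown 72 h at 37C in low oxygen, then lysed with saponin/Triton-X containing SYBR Green and read by fluorescence.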
Of the large screens only hits and unclear results are named; the others gave an inactive call. This excerpt belongs to a sample that is enriched for hits.

COc1ccc(C(=O)Nc2ccc(-c3noc([C@@H]4CCCN4Cc4ccc(Cl)cc4)n3)cn2)cc1	Pf Dd2 inh 11µM
CC(C)(C)C(=O)N1CCC2(CC1)CCN(Cc1cccs1)c1ccccc1O2	Pf Dd2 inh 10µM
CCN(CC)C(=O)C[C@@H]1c2nc(NC(=O)CC(C)(C)C)sc2C[C@@H]2[C@](C)(CO)[C@H](O)CC[C@]21C	none
CC1=C(C(=O)OC(C)C)C(c2cccc(F)c2)N2C(CC(=O)NCc3ccco3)=CSC2=N1 (stereo not drawn)	none
CCOc1ccc(CNC(=O)c2cc3c(=O)n(C)c4ccccc4c3s2)cc1	none
CCC(=O)N1CC(=O)Nc2ccc(C)cc2C1c1ccc(F)cc1 (stereo not drawn)	none
O=C(c1ccccc1F)N1CCC2(CC(c3cccc(C(F)(F)F)c3)=NO2)C1 (stereo not drawn)	none
Cc1nn(-c2ccc(C(F)(F)F)cc2)c(C)c1[C@@H]1C=C[C@@H](NC(=O)c2cccs2)C1	Pf Dd2 inh 2.82µM
CCC(=O)N1CCc2cc(Br)cc(S(=O)(=O)N3CCCC(C(=O)Nc4cccc(F)c4)C3)c21 (stereo not drawn)	Pf Dd2 inh 3.55µM
CC1=C[C@@H](CNC(=O)CCCC(=O)O)[C@H](C(C)C)C[C@H]1Cc1nc2ccc(Cl)cc2[nH]1	none
CCCOc1cc(C)c2c(c1C)C[C@H]([C@H](C)C(=O)NCCOC)CC2	none
COCCN1C(=O)CS(=O)C12CCN(C(=O)c1ccc3cc[nH]c3c1)CC2 (stereo not drawn)	none
CCC(C)NC(=O)CCSc1nc(-c2ccc(OC)cc2)cc(C(F)(F)F)n1 (stereo not drawn)	Pf Dd2 inh 11µM
O=C(c1ccc2nccnc2c1)N1CCC2(CC1)Nc1ccccc1NC2=O	none
FC(F)(F)c1cc(Nc2cnc3ccc(N4CCOCC4)nn23)ccc1Cl	none
COc1cccc(C(=O)N2CCC3(C2)C(=O)N(CCc2ccccc2)c2ccccc23)c1 (stereo not drawn)	Pf Dd2 inh 7.94µM
CSc1ncc(CN2CCCN(S(=O)(=O)N3CCCC3)CC2)cn1	none
Cc1ccccc1-c1nccn2c(C3CN(Cc4ccccc4O)C3)ncc12	Pf Dd2 inh 0.35µM
CN1CCCCCC(O)c2cc(C(=O)NCCN3CCOCC3)ccc21 (stereo not drawn)	none
COc1ccc2c(c1)CN(C(=O)N1CCOCC1)CC[C@H]1COC(=O)N21	none
CC(=O)c1ccc(NC(=O)N[C@H]2CO[C@H]3[C@@H]2OC[C@H]3OC(=O)NC2CCCCC2)cc1	none
Cc1cc(C)n(CCC(=O)N2CCCC2c2nc(C3CCOCC3)no2)n1 (stereo not drawn)	none
Cc1cccc(C)c1CN1CCC2(Cc3ccccc3CNC2=O)C1 (stereo not drawn)	none
Cn1nc(-c2ccccc2F)c2cc(C(=O)NCc3ccc(Cl)cc3)sc21	none
Cc1cccc(N2CCN(C(=O)c3cc4c(=O)n(C)c5ccccc5c4s3)CC2C)c1 (stereo not drawn)	none
O=[S+]1([O-])NCC2(CCN(Cc3ccccc3C(F)(F)F)CC2)Nc2ccccc21	Pf Dd2 inh 13µM
CC(=O)N1CCc2c(sc3c2c(=O)n(-c2cc(Cl)ccc2C)c(=O)n3Cc2ccccc2F)C1	Pf Dd2 inh 10µM
COc1ccc(C(=O)N2CCCC(n3cc(-c4nc(C(C)C)no4)nn3)C2)cc1 (stereo not drawn)	Pf Dd2 inh 13µM
Cc1ccccc1NC(=O)CCn1ccn2nc3c(c2c1=O)CCCC3	none
O=C(Cn1nc2c(cc1=O)CCCCC2)NCCc1cccc(F)c1	none
Cc1cc(C)c(CNC(=O)c2cc(-c3ccccc3F)cc3c2OCCN3C(C)C)c(=O)[nH]1	none
CN(CC1CCCCC1)C1CCc2ccccc21 (stereo not drawn)	none
N#Cc1cccc(-c2cn3c(n2)N(C(=O)c2ccncc2)CCC3)c1	none
CCN(CC)C(=O)CCc1c(C)nn(-c2cccc(C)c2)c1Oc1ccccc1	none
COc1ccccc1OCc1nc2c(n1Cc1ccccc1)C(=O)N(Cc1cccc(Cl)c1)CCN2	Pf Dd2 inh 10µM
Cc1cc(C)c(CNC(=O)c2nc(-c3ccccc3)cc3c2ccn3C(C)C)c(=O)[nH]1	none
COCCN1C(=O)c2ccccc2C(C(=O)Nc2ccc3c(c2)OCO3)C12CCCC2 (stereo not drawn)	Pf Dd2 inh 13µM
CCNC(=O)c1cc(NC(=O)CC)cc2nc(C)ccc12	none
CN(C)Cc1cn2c(=O)n(C)cc(-c3ccc(O)c(F)c3)c2n1	none
CCc1ccc(N2C(=O)CSC23C(=O)N(Cc2ccc(C)cc2)c2ccccc23)cc1 (stereo not drawn)	none
COCCN1C(=O)c2ccccc2C(C(=O)Nc2ccc(OC)cc2OC)C12CCCC2 (stereo not drawn)	none
COc1ccc(OC)c(-n2nnc(-c3nc(-c4ccc5c(c4)OCO5)no3)c2C)c1	none
CCC(C)NC(=O)C(NC(=O)c1ccc(OC)cc1)C1CCN(C(=O)CC(C)C)CC1 (stereo not drawn)	none
Cc1cc(C)c(CNC(=O)c2nc(-c3cnn(C)c3)cc3c2ccn3C)c(=O)[nH]1	none
CCN(CC)C(=O)c1sc2c(c1C)c(=O)n(CCc1ccccc1)c(=O)n2Cc1cccc(Cl)c1	none
O=C1CCN(Cc2ccccc2OCC(O)CN2CCCCC2)CCN1 (stereo not drawn)	none
CCCCN(Cc1cccnc1)C(=O)c1cnc(-c2ccc(C)cc2)[nH]c1=O	none
Cc1nn(-c2ccc(C(C)C)cc2)c(C)c1[C@@H]1C=C[C@@H](NCc2cccc(Cl)c2)C1	none
O=C1C(OCC2CC2)C2(CCOCC2)N1C1CCNCC1 (stereo not drawn)	none
COc1ccc(CN2CCOC[C@H](OC)C2)cn1	none
C[S+](=O)([O-])N1CCC(Cn2ccc3c(N4CCOCC4)nc(-c4cncnc4)cc32)CC1	none
Cn1cccc1CN1CCCC12Cc1ccccc1CNC2=O (stereo not drawn)	none
CN(CC1CCOCC1)S(=O)(=O)c1cccc(F)c1	none
Cc1nn(Cc2ccccc2)c(C)c1[C@@H]1C=C[C@@H](NC(=O)Nc2cccc(C#N)c2)C1	none
O=C(c1ccccc1)N1CCC2(C1)C(=O)N(Cc1ccccc1)c1ccccc12 (stereo not drawn)	none
O=C(CCCn1c(=O)[nH]c2ccc(Br)cc2c1=O)N1CCN(c2cccc(Cl)c2)CC1	none
COCc1ccc(C(=O)N2CCCN(C)C3(CCN(C)CC3)C2)o1	none
CN(C)CCCNC(=O)c1c(OCC2CC2)cc(=O)n2c1CCCCC2	none
Cc1ncsc1CN1CCCCCNC(=O)CC1c1ccccc1 (stereo not drawn)	none
COc1ccccc1-c1noc(-c2nc(-c3ccncc3)no2)n1	none
CO[C@H]1C(=O)N(C(C)C)[C@H]1C1CCN(S(=O)(=O)c2cccnc2)CC1	none
CC(=O)N1CC2(Cc3ccccc31)CN(C(=O)c1ccc(F)cc1)C2	none
O=C(c1ccc[n+]([O-])c1)N1CCOC(CC(c2ccccc2)c2ccccc2)C1 (stereo not drawn)	none
O=C(c1ccccc1)N1CCN2C(=O)N(C3CCOCC3)C[C@H]2C1	none
O=C(c1ccccc1F)N1CCCC2(CC(c3cccnc3)=NO2)C1 (stereo not drawn)	none
C[C@H]1[C@@H]2[C@H]3OC(=O)[C@@H](C)[C@@H]3CC[C@@]2(C)CC[C@@H]1NC(=O)c1ccncc1	none
CCc1noc(-c2cn(C3CCN(C(=O)c4ccco4)C3)nn2)n1 (stereo not drawn)	none
Cc1csc(Nc2ccc3ncn(Cc4ccccc4)c(=O)c3n2)n1	Pf Dd2 inh 11µM
COc1ccc(OC)c(NC(=O)c2cnc(N3CCCC3)nc2C)c1	none
CN[C@@H](CC(C)C)C(=O)N[C@H]1C[C@@](O)(C(=O)N[C@H](Cc2c[nH]c3ccccc23)C(N)=O)C[C@@H](O)[C@@H]1O	none
